From ChEMBL document CHEMBL3433997, “St. Jude Leishmania screening dataset” (2016)

target: Solute carrier family 2, facilitated glucose transporter member 1 (Homo sapiens) (UniProt P11166); assay: ST_JUDE_LEISH: Cytotoxicity at 2uM final concentration against transgenic Leishmania Mexicana promastigotes LmGLUT1 that are glucose transport deficient and complemented with the human glucose transporter GLUT1. Activity is measured by DNA content using SYBR green in vitro; format: functional
Sequence (P11166 whole entry): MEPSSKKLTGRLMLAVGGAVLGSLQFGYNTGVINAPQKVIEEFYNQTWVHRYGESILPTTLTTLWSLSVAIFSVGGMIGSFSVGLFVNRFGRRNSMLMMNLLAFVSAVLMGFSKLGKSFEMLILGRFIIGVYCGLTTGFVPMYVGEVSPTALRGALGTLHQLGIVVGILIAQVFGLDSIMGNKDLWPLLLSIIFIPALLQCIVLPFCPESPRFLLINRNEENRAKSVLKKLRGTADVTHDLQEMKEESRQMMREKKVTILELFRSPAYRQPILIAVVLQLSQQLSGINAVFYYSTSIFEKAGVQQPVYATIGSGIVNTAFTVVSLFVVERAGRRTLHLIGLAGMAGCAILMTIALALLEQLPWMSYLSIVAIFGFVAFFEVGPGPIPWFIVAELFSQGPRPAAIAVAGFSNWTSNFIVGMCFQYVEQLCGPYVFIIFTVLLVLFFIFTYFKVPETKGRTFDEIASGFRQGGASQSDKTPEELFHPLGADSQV

Compound	inhibition [%]
CCCCNCc1ccc(-c2nc(CN(CCCN3CCN(C)CC3)C(=O)Nc3cccc(Cl)c3)cs2)cc1	5.24
Cc1nn(CC(O)Cn2c3ccc(Br)cc3c3cc(Br)ccc32)c(C)c1Br (stereo not given)	-0.46
COc1ccc(OC)c(NC(=O)C2c3ccccc3C(=O)N(CC(C)C)C2c2cccs2)c1 (stereo not given)	-1.99
CCCC(C)Nc1nc(C)cc(N[C@@H](CC(C)C)C(=O)NC2CCCC2)n1 (stereo not given in full)	2.53
COc1cccc(NC(=O)c2cc(Br)cc(N3CCN(c4ccncc4)CC3)c2)c1	2.41
O=C(/C=C/c1ccc(Cl)c(Cl)c1)NCCCCCN1CCC(CCNC(=O)/C=C/c2ccccc2F)CC1	2.07
CNCCNCc1ccc(-c2ccc(-c3nc4ccccc4[nH]3)s2)cc1	3.78
Nc1cccc(-c2ccc3ccnc(N)c3c2)c1	3.63
COc1ccc(-c2nc(NC(=O)CS(=O)(=O)c3ccccc3)sc2C)cc1	8.8
Cc1nc2nc(N)nc(N)c2c(C)c1Cc1ccc(Cl)cc1	33.4
CC(=O)c1ccc(NC(=O)Nc2ccc(N(C)c3ccnc(Nc4cccc(CS(C)(=O)=O)c4)n3)cc2)cc1	-0.18
Cc1[nH]cc(Br)c(=O)c1-c1ccc(Oc2ccccc2)cc1	2.07
Cc1cc(-c2ccc3c(c2)CCN(CCC2CCC(NC(=O)/C=C/c4cccc(Cl)c4)CC2)CC3)on1 (stereo not given)	4.19
CCCCCNc1nc(Nc2ccccc2C)nc2ccccc12	29.1
COC(=O)Cc1ccc(N)c2ccccc12	-0.85
C=CCc1cc(SC)ccc1Oc1ccc(N)cc1	1.84
CN(C)CCN(C)Cc1ccc(-c2ccc3c(Nc4ccc(Cl)cc4F)ccnc3c2)o1	1.16
COc1ccc(Nc2nccc(NCCNC(=O)c3cc4ccccc4s3)n2)cc1	5.11
Cc1c(Cc2ccc(C(C)C)cc2)cnc2nc(N)nc(N)c12	1.34
CC[C@H](C)CNC(=O)c1cncc(-c2ccc(CNC3CCCC3)cc2)c1	2.12

Compound	inhibition [%]
CN1CCN(c2cccc(-c3nnc(-c4cccc(OCC(=O)NCc5ccc(C(F)(F)F)cc5)c4)o3)c2)CC1	1.77
Cc1c[nH]c2cc(/C=C/C(=O)NC3CCC(CCN4CCc5ccc(C#N)cc5CC4)CC3)ccc12 (stereo not given)	2.72
Cc1c(-c2cccc(NC(=O)C(C)(C)Oc3ccc(Cl)cc3)c2)nc2ncccn12	-0.94
CCN(CC)CCN(Cc1ccc(-c2ccc(Br)cc2)cc1)C(=O)Cn1c(CCc2cccc(F)c2F)nc(=O)c2ccccc21	2.2
Cc1cccc2[nH]cc(C3CCN(CCC4CCN(C(=O)/C=C/c5ccc(Cl)c(Cl)c5)CC4)CC3)c12	1.19
COc1ccc(-c2ccc(CNC(=O)c3ccc(Cl)cc3)c(F)c2)cc1CN1CCCN(C)CC1	3.27
C[C@@H](CC1CCCCC1)OC(=O)N[C@H]1CCN(C#N)C1	12.8
Cc1cc(C(=O)CN2C(=O)NC(C)(c3cccc4ccccc34)C2=O)c(C)n1Cc1ccco1 (stereo not given)	6.55
COc1ccc2ncn(-c3ccc(C(N)=O)c(OCc4ccccc4C(F)(F)F)c3)c2c1	-0.54
CN(C)CCOc1ccc(-c2cc(-c3ccc(Cl)c(O)c3)c(-c3ccnc(N)n3)o2)cc1	2.11
c1cncc(CCNCc2cccc(-c3ccc(-c4nc5ccccc5[nH]4)s3)c2)c1	7.99
O=c1[nH]nc(-c2ccc(N3CCCC3)c([N+](=O)[O-])c2)c2ccccc12	2.71
Nc1cccc(CNCc2cccc(-c3ccc(-c4nc5ccccc5[nH]4)s3)c2)c1	7.77
CCNc1cc(C(=O)N[C@@H](Cc2ccccc2)[C@H](O)CNC2(CCC(C)C)CC2)cc(N2CCCCS2(=O)=O)c1	-1.85
COc1ccc2nccc([C@@H](O)CN3CCC(NC(=O)/C=C/c4c[nH]c5c(C)cccc45)CC3)c2c1	1.59
Fc1ccc2[nH]ccc(=NN=CC=Cc3ccccc3)c2c1	1.52
CN=C(S)NN=C(C)c1ccccn1	2.61
CC(C)(C)c1ccc(CN2CCC(CNC(=O)c3cc(-c4cccc(C(F)(F)F)c4)cs3)C2)cc1 (stereo not given)	-1.18
CN1CCN(c2ccc(Nc3ncc([N+](=O)[O-])c(Nc4ccccc4O)n3)cc2)CC1	2.1
CN(CCN(C)CC(O)c1ccc(Cl)c(Cl)c1)CC(O)c1ccc(Cl)c(Cl)c1 (stereo not given)	11.5

target: Hexose transporter 1 (Plasmodium falciparum) (UniProt O97467); assay: ST_JUDE_LEISH: Cytotoxicity at 2uM final concentration against transgenic Leishmania Mexicana promastigotes LmPfHT that are glucose transport deficient and complemented with the Plasmodium falciparum hexose transporter. Activity is measured by DNA content using SYBR green in vitro; format: functional

Compound	inhibition [%]
CCCCNCc1ccc(-c2nc(CN(CCCN3CCN(C)CC3)C(=O)Nc3cccc(Cl)c3)cs2)cc1	9.93
Cc1nn(CC(O)Cn2c3ccc(Br)cc3c3cc(Br)ccc32)c(C)c1Br (stereo not given)	-3.23
COc1ccc(OC)c(NC(=O)C2c3ccccc3C(=O)N(CC(C)C)C2c2cccs2)c1 (stereo not given)	-2.35
CCCC(C)Nc1nc(C)cc(N[C@@H](CC(C)C)C(=O)NC2CCCC2)n1 (stereo not given in full)	4.34
COc1cccc(NC(=O)c2cc(Br)cc(N3CCN(c4ccncc4)CC3)c2)c1	2.07
O=C(/C=C/c1ccc(Cl)c(Cl)c1)NCCCCCN1CCC(CCNC(=O)/C=C/c2ccccc2F)CC1	-1.13
CNCCNCc1ccc(-c2ccc(-c3nc4ccccc4[nH]3)s2)cc1	4.5
Nc1cccc(-c2ccc3ccnc(N)c3c2)c1	4.39
COc1ccc(-c2nc(NC(=O)CS(=O)(=O)c3ccccc3)sc2C)cc1	4.92
Cc1nc2nc(N)nc(N)c2c(C)c1Cc1ccc(Cl)cc1	43.3
CC(=O)c1ccc(NC(=O)Nc2ccc(N(C)c3ccnc(Nc4cccc(CS(C)(=O)=O)c4)n3)cc2)cc1	0.54
Cc1[nH]cc(Br)c(=O)c1-c1ccc(Oc2ccccc2)cc1	2.3
Cc1cc(-c2ccc3c(c2)CCN(CCC2CCC(NC(=O)/C=C/c4cccc(Cl)c4)CC2)CC3)on1 (stereo not given)	3.51
CCCCCNc1nc(Nc2ccccc2C)nc2ccccc12	22.7
COC(=O)Cc1ccc(N)c2ccccc12	-0.46
C=CCc1cc(SC)ccc1Oc1ccc(N)cc1	2.06
CN(C)CCN(C)Cc1ccc(-c2ccc3c(Nc4ccc(Cl)cc4F)ccnc3c2)o1	2.08
COc1ccc(Nc2nccc(NCCNC(=O)c3cc4ccccc4s3)n2)cc1	3.59
Cc1c(Cc2ccc(C(C)C)cc2)cnc2nc(N)nc(N)c12	0.5
CC[C@H](C)CNC(=O)c1cncc(-c2ccc(CNC3CCCC3)cc2)c1	1.43

Compound	inhibition [%]
CN1CCN(c2cccc(-c3nnc(-c4cccc(OCC(=O)NCc5ccc(C(F)(F)F)cc5)c4)o3)c2)CC1	1.65
Cc1c[nH]c2cc(/C=C/C(=O)NC3CCC(CCN4CCc5ccc(C#N)cc5CC4)CC3)ccc12 (stereo not given)	1.75
Cc1c(-c2cccc(NC(=O)C(C)(C)Oc3ccc(Cl)cc3)c2)nc2ncccn12	-1.86
CCN(CC)CCN(Cc1ccc(-c2ccc(Br)cc2)cc1)C(=O)Cn1c(CCc2cccc(F)c2F)nc(=O)c2ccccc21	3.29
Cc1cccc2[nH]cc(C3CCN(CCC4CCN(C(=O)/C=C/c5ccc(Cl)c(Cl)c5)CC4)CC3)c12	-2.11
COc1ccc(-c2ccc(CNC(=O)c3ccc(Cl)cc3)c(F)c2)cc1CN1CCCN(C)CC1	0.3
C[C@@H](CC1CCCCC1)OC(=O)N[C@H]1CCN(C#N)C1	8.07
Cc1cc(C(=O)CN2C(=O)NC(C)(c3cccc4ccccc34)C2=O)c(C)n1Cc1ccco1 (stereo not given)	6.14
COc1ccc2ncn(-c3ccc(C(N)=O)c(OCc4ccccc4C(F)(F)F)c3)c2c1	-1.32
CN(C)CCOc1ccc(-c2cc(-c3ccc(Cl)c(O)c3)c(-c3ccnc(N)n3)o2)cc1	2.73
c1cncc(CCNCc2cccc(-c3ccc(-c4nc5ccccc5[nH]4)s3)c2)c1	7.19
O=c1[nH]nc(-c2ccc(N3CCCC3)c([N+](=O)[O-])c2)c2ccccc12	3.31
Nc1cccc(CNCc2cccc(-c3ccc(-c4nc5ccccc5[nH]4)s3)c2)c1	8.55
CCNc1cc(C(=O)N[C@@H](Cc2ccccc2)[C@H](O)CNC2(CCC(C)C)CC2)cc(N2CCCCS2(=O)=O)c1	-0.04
COc1ccc2nccc([C@@H](O)CN3CCC(NC(=O)/C=C/c4c[nH]c5c(C)cccc45)CC3)c2c1	1.23
Fc1ccc2[nH]ccc(=NN=CC=Cc3ccccc3)c2c1	3
CN=C(S)NN=C(C)c1ccccn1	-4.43
CC(C)(C)c1ccc(CN2CCC(CNC(=O)c3cc(-c4cccc(C(F)(F)F)c4)cs3)C2)cc1 (stereo not given)	-0.44
CN1CCN(c2ccc(Nc3ncc([N+](=O)[O-])c(Nc4ccccc4O)n3)cc2)CC1	3.83
CN(CCN(C)CC(O)c1ccc(Cl)c(Cl)c1)CC(O)c1ccc(Cl)c(Cl)c1 (stereo not given)	9.66
